# An excerpt weighted towards active compounds, which were near 6.2% of everything screened.
# ATXN2 expr inh = reduces ATXN2 reporter expression in HEK-293 cells; HEK-293 ATXN2-luciferase reporter, luminescence, 24 h; Potency, µM (series often up to 57 µM), for the others: top-dose activity change, negative = inhibition, hits mostly inhibitors; 0.72% of 360,000 active; AID 1745845; also: % is scaled to controls: 0 for no effect and ±100 for the full control effect; nearly all actives have a fitted effect of over 55% in size
#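 ATXN2-luciferase reporter cells (luciferase flanked by upstream and downstream ATXN2 gene portions) were treated 24 h at 37 °C with compounds at up to 57 uM. SteadyGlo luminescence gave expression; GF-AFC fluorescence gave viability.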
# HT1080-NT tox = kills 2HG-producing HT-1080-NT fibrosarcoma cells; HT-1080-NT fibrosarcoma viability, CellTiter-Glo ATP luminescence, 48 h; Potency, µM (top dose mostly 46.1 µM), for the others: at the highest dose activity, negative = less viability, most hits filed as cytotoxic; 1.6% of 360,000 active; AID 686970;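 also: NT is the 2HG producing partner of a matched IDH1 knockdown line; 0% = DMSO-treated cells and -100% = media-only wells without cells; nearly all actives have a fitted effect of over 55% in size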
#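 Toxicity toward the 2HG-producing NT line was scored as %Activity, normalised to DMSO and no-cell wells, from CellTiter-Glo luminescence after 48 hours' treatment.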
# HT1080 IDH1KD tx = kills HT-1080 cells with IDH1 knockdown. HT-1080 IDH1 knockdown viability, ATP luminescence, 48 h. Potency, µM (series often up to 46.1 µM), without a hit: at the highest dose activity, negative = toxicity, hits mostly cytotoxic. 2% of 360,000 active. AID 686971;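 also: 0% = DMSO wells and -100% = cell-free medium wells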
#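 Assay cells: HT-1080 with IDH1 knockdown, 750 per well, RPMI/5% FBS. Exposure: 48 h at 37 °C following 2 h pre-incubation. Read: CellTiter-Glo luminescence; fitted concentration-response, curve class assigned.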
# ATXN viability = reduces viability in counter-screen for ATXN expression inhibitors. S2 cells (HEK-293 line with an ATXN2-luciferase reporter) viability, CellTiter-Fluor protease fluorescence, 24 h. Potency, µM (titrated, usually from 56.7 µM), most hits filed as cytotoxic. 0.49% of 400,000 active; also: nearly all actives have a fitted effect of over 40% in size
# KB-V1 MDR tox = KB-V1 MDR subline cytotoxicity; 3.4% of 400,000 active; Potency, µM (doses to about 46.1 µM), actives largely listed as cytotoxic; KB-V1 MDR cells viability, CellTiter-Glo, 72 h; also: % is scaled to controls: 0 for no effect and ±100 for the full control effect; nearly all actives have a fitted effect of over 60% in size
#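 KB-V1 MDR subline cells in DMEM (phenol-red free, 10% FBS) exposed to compounds in qHTS concentration series for 72 h at 37 degrees C. Viability read by CellTiter-Glo luminescence; concentration-effect curves fitted after normalization and correction.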
# KB-3-1 tox = KB-3-1 parental cell cytotoxicity | KB-3-1 viability, CellTiter-Glo ATP luminescence, 72 h | Potency, µM (doses to about 46.1 µM), most hits filed as cytotoxic | 1.4% of 400,000 active; also: % is scaled to controls: 0 for no effect and ±100 for the full control effect; nearly all actives have a fitted effect of over 60% in size
#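 Multi-concentration cytotoxicity screen in KB-3-1 cells grown in DMEM lacking phenol red with 10% FBS. After 72 h at 37 °C with compound, ATP-dependent luminescence was recorded.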
# Numbers without * were called inactive; i = inactive; u = inconclusive; x = not tested or not shown; [ ] = dose if it differs, or a comment. Calls follow the shape of the dose curve; as a rule, active = well fitted curve in the direction sought with a large enough effect; inconclusive = small, poorly fitted or top-dose-only effect, or another doubt; inactive = no such curve, though single readings can be large; an effect the other way counts as inactive or inconclusive. Potency is read from the fitted curve at half-maximal effect.
SMILES,ATXN2 expr inh,HT1080-NT tox,HT1080 IDH1KD tx,ATXN viability,KB-V1 MDR tox,KB-3-1 tox
COc1cccc(NC(=O)CSc2nc3ccccc3c(=O)n2CCCC(=O)N2CCCC2)c1,4%,-12%,-11%,u,2.6µM*,i
Cn1c(SCCCC(=O)c2ccc(F)cc2)nnc1-c1ccncc1,-10%,3%,5%,i,i,i
O=C(NN1CCCCC1)c1cccc(COc2ccc(Cl)cc2)c1,23%,6%,8%,u,15µM*,i
CCCn1ccc2c(OCC(=O)Nc3cc(C)ccc3C)cccc2c1=O,u,x,x,i,i,i
CCOC(=O)c1c(C=O)c(C)n(Cc2ccccc2Cl)c1C,-8%,0%,-12%,i,23µM*,i
Cc1nn(-c2ccccc2)c(C)c1/C=N/NC(=O)c1cccs1,157%,-17%,-7%,i,21µM*,u
C=CC[C@@H](CC(=O)N(CCO)Cc1ccccc1)C(=O)N[C@H](COC(=O)[C@@H](CC=C)CC(=O)OC(C)(C)C)Cc1c[nH]c2ccccc12,u,-26%,-25%,x,i,i
CC(C)n1nnnc1C1c2ccccc2C(=O)N1CCCn1ccnc1 (centres undefined),21%,14%,21%,i,i,i
CCC1(c2ccccc2)NC(=O)N(CC(=O)N2CCc3ccccc32)C1=O (centres undefined),-22%,-1%,0%,u,12µM*,i
COc1ccccc1-c1nn2c(=O)cc(CN3CCN(C(=O)/C=C/c4ccccc4)CC3)nc2s1,-14%,x,x,u,i,i
CCOc1ccc(N(C)S(=O)(=O)c2ccc(-c3cc(C)no3)s2)cc1,x,12µM*,7.3µM*,u,u,5.8µM*
CCc1ccccc1NC(=O)N(C)CCc1c(C)nn(C)c1C,7%,x,x,i,u,i
O=C(Nc1ncc(SCCN2CCCC2)s1)[C@]1(c2ccc(S(=O)(=O)C3CC3)cc2)C[C@@H]1C1CCCCC1,27µM*,x,x,x,x,x
CCOc1ccc(Br)cc1CC(=O)O,-12%,6%,8%,i,i,i
Cc1ccc(NC(=O)Cc2ccc(-n3c(C)nc4cccnc43)cc2)c(Cl)c1,x,x,x,x,5.8µM*,18µM*
COc1ccc(CCNC(=O)c2cc(-c3ccco3)on2)cc1OC,-21%,-21%,-18%,i,18µM*,9.2µM*
COc1c(C(=O)Nc2ccc(Cc3ccncc3)cc2)ccc2ccccc12,-9%,-10%,-21%,i,2.9µM*,13µM*
CC(C)(C)c1ccc(OCCC(=O)Nc2cccc(S(=O)(=O)NC3=NCCCCC3)c2)cc1,u,u,u,i,u,u
C#C[C@]1(O)CC[C@H]2[C@@H]3CCc4cc(OC)ccc4[C@H]3CC[C@@]21C,2%,17%,-1%,i,i,i
Cc1ccc(C(=O)Nc2nc(C(N)C(C)C)cs2)cc1 (centres undefined),14%,-22%,3%,i,i,i
O=C(CCl)N(Cc1ccccc1)c1ccccc1,0%,10µM*,16µM*,i,i,u
CCOC(=O)Cc1csc(Nc2c(C)n(C)n(-c3ccccc3)c2=O)n1,-7%,1%,0%[9.24 µM],i,i,i
CCc1nnc(NC(=O)CSc2nnc(-c3ccccc3O)o2)s1,9%,-2%,u,i,u,i
CCOc1cc(CNCCc2ccc(S(N)(=O)=O)cc2)cc(Cl)c1OCc1ccccc1,20µM*,14µM*,18µM*,x,u,i
COC(=O)c1c(NC(=O)/C=C/c2ccc3c(c2)OCO3)sc(C)c1C,-17%,-18%,-3%,i,i,i
SMILES,ATXN2 expr inh,HT1080-NT tox,HT1080 IDH1KD tx,ATXN viability,KB-V1 MDR tox,KB-3-1 tox
CCN1CCN(Cc2ccc(NC(=O)c3cc(NC(=O)c4nccnc4N)cc(OC)c3)cc2C(F)(F)F)CC1,u,-21%,-5%,u,i,i
Cc1cc(NC(=O)CSc2nc3ccccc3c(=O)n2C2CCCC2)no1,-19%,u,1.8µM*,u,1.3µM*,u
Oc1ccccc1-c1nc(NCc2ccco2)c2ccccc2n1,-28%,-25%,-26%,i,i,i
COc1ccc(CCNC(=O)c2cc(C(=O)c3cc(Cl)ccc3O)cn(CCc3ccc(OC)cc3)c2=O)cc1,-4%,-11%,0%,i,2.6µM*,i
COc1cc(NC(=O)C2CCN(S(=O)(=O)c3ccc4c(c3)oc(=O)n4C)CC2)cc(OC)c1,15%,x,x,i,i,i
O=C1Nc2ccccc2N(O)N1c1ccc(Cl)cc1,x,0%,9%,i,i,i
CN1/C(=C/c2cccc[n+]2C)Sc2ccccc21,u,u,u,i,i,1.5µM*
C=CCCc1ccc(C#N)c(SCc2c(C(=O)OCC)c3cc(OC(C)=O)c(Br)cc3n2C)n1,5%,u,-13%,u,2.6µM*,u
O=C1CCN(CCc2ccccc2)CCN1[C@H](CSc1ccc(Br)cc1)Cc1ccccc1,-26%,-13%,-9%,u,i,u
CCC1=Nc2cc(C(=O)NCc3cccnc3)ccc2Sc2ccc(C)cc21,-24%,2.3µM*,2.6µM*,i,u,u
CC(C)CC(=NNC(=O)c1ccncc1)c1cc(Cl)ccc1O,2.8µM*,u,0.82µM*,u,u,u
Cc1cc(C)cc(S(=O)(=O)Nc2cccc(-c3ccc(N4CCOCC4)nn3)c2)c1,13%,x,x,i,i,i
COc1ccccc1CNC(=O)CC(c1ccc(C)cc1)N1Cc2ccccc2C1=O (centres undefined),-19%,x,x,i,i,i
Cc1cccc(Nc2nc(N3CCN(C)CC3)nc(N)c2[N+](=O)[O-])c1,-11%,-1%,4%,u,7.3µM*,i

# Assay outcomes from PubChem.
